An excerpt weighted towards active compounds, which were near 12% of everything screened.
JMJD2A Tudor – JMJD2A Tudor domain (human) inhibition | AlphaScreen JMJD2A-Tudor / H3K4me3 peptide binding | Potency, µM (highest dose often 114 µM), for inactives: top-dose activity change, negative = inhibition, most hits filed as inhibitors | 4.4% of 390,000 active | AID 504339; further: on the % scale 0 is the no-effect control and ±100 the full control effect; nearly all actives have a fitted effect of over 50% in size
PLK1 PBD block – blocks phosphopeptide binding to human PLK1 polo-box domain | P53350 | Plk1 PBD binding of FITC phosphopeptide, fluorescence polarization | Potency, µM, inactives show max response, negative = inhibition, hits mostly inhibitors | 2.8% of 360,000 active | AID 720504; further: series mostly up to about 57 µM; on the % scale 0 is the no-effect control and ±100 the full control effect; nearly all actives have a fitted effect of over 65% in size
G9a inh – G9a (human) methyltransferase inhibition; AID 504332; G9a H3K9 monomethylation, AlphaScreen, 2 h; 8.8% of 350,000 active; Q96KQ7; Potency, µM (highest dose often 102 µM), for the others: top-dose activity, negative = inhibition, actives largely listed as inhibitors; further: on the % scale 0 is the no-effect control and ±100 the full control effect; nearly all actives have a fitted effect of over 75% in size
Target sequence (Q96KQ7 913-1193 limits assumed): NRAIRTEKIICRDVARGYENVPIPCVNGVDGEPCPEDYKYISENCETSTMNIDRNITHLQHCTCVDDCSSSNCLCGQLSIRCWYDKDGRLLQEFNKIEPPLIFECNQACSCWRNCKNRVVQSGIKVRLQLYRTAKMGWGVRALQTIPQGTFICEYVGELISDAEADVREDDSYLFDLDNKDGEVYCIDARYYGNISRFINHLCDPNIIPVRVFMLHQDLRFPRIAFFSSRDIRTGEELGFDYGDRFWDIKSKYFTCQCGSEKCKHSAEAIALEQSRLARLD
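Signal arises when biotinylated H3K9 peptide, once monomethylated, bridges streptavidin donor and antibody-captured acceptor beads. Enzyme at 20 nM was preincubated 15 min with test compounds; peptide 500 nM and SAM 20 uM then reacted for 2 h.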
Sfp PPTase inh – inhibitors of Bacillus subtilis Sfp phosphopantetheinyl transferase | AID 1490 | 3.5% of 310,000 active | Biochemical Sfp PPTase activity, qHTS | Potency, µM, inactives show largest response in the series, negative = inhibition, actives largely listed as inhibitors;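 further: the enzyme is Sfp with the accession as filed and its product quenches rhodamine fluorescence; 0% = enzyme reaction without inhibitor and -100% = no enzyme wells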
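Compounds were incubated with enzyme (final 15 nM) for 15 min at room temperature before substrate addition started the reaction. Fluorescence at 525 nm excitation, 598 nm emission was recorded immediately and after 30 minutes.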
HP1b chromo inh – inhibitors of HP1-beta chromodomain binding to methylated histone tails. P83916. AlphaScreen HP1-beta / biotin-H3K9me3 peptide binding. Potency, µM (top dose mostly 114 µM), for inactives: at the highest dose activity change, negative = inhibition, usual class: inhibitors. 0.56% of 390,000 active. AID 540317; further: nearly all actives have a fitted effect of over 70% in size
Target sequence (P83916 whole entry, looked up): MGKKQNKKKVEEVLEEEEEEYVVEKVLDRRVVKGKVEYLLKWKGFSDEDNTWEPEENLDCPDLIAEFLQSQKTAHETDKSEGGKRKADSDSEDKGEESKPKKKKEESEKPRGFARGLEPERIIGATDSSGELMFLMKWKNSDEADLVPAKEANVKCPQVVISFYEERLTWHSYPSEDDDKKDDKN
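Compound inhibition of the preformed complex between 50 nM HP1-beta and 50 nM biotinylated H3K9me3 peptide was read by AlphaScreen. Buffer was PBS pH 7.4 with 0.01% Tween-20. Incubations ran 30 min at room temperature, with 10 ug/mL donor/acceptor beads.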
BAZ2B block – blocks human BAZ2B; Q9UIF8; AlphaScreen BAZ2B-H3K14Ac peptide displacement; Potency, µM (doses to about 114 µM), for the others: at the highest dose activity change, negative = inhibition, usual class: inhibitors; 4.4% of 360,000 active; further: on the % scale 0 is the no-effect control and ±100 the full control effect; nearly all actives have a fitted effect of over 60% in size
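AlphaScreen displacement of biotin-H3(5-23)K14Ac peptide (50 nM final) from BAZ2B (50 nM final) in PBS pH 7.4, 0.01% Tween-20; complex preformed 30 min RT, then compounds (top 110 uM) 30 min RT, beads 20 min dark.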
Active calls of the source: *; ? = inconclusive; / = no result given; [ ] = dose if it differs, or a comment. The call rests on the fitted dose curve; in most records, active means well fitted curve in the direction sought with a large enough effect; inconclusive means small, poorly fitted or top-dose-only effect, or another doubt; inactive means no such curve, though single readings can be large; an effect the other way counts as inactive or inconclusive. Potency means the concentration at half of the fitted maximal effect.

SMILES	JMJD2A Tudor	PLK1 PBD block	G9a inh	Sfp PPTase inh	HP1b chromo inh	BAZ2B block
S=C1NC2=C(CCCC2)C2(CCCCC2)N1	-7.6%	-6.9%	7.08µM*	9.6%	30.0%	-4.3%
COc1ccccc1NC1=C(Cl)C(=O)N(c2ccccc2)C1=O	?	0.1%	44.7µM*	-2.1%	-27.6%	?
Cc1cc(CN2CCCC(CNC(=O)c3ccc(F)cc3)C2)cc(C)c1O (stereo not given)	-14.8%	-11.5%	79.4µM*	3.2%	33.7%	-12.4%
CC(=O)NC(CC(=O)NC1CCCCC1)c1ccccc1 (stereo not given)	-11.3%	-8.9%	10µM*	4.8%	14.1%	-4.8%
O=S(=O)(Nc1ccc(N2CCCCC2)cc1)c1ccc(F)cc1	?	-1.8%	/	-0.3%	?	79.4µM*
COc1cccc(NC(=O)Nc2cc(C(=O)O)ccc2N2CC3CC(C2)c2cccc(=O)n2C3)c1 (stereo not given)	-3.5%	-3.6%	15.1%	3.5%	34.4%	-25.8%
CN(C)Cc1cc(CN(C)C)c(O)c(CCc2ccccc2)n1	-19.8%[57.1 µM]	?	50.1µM*	-1.2%	42.5%	-28.2%
COc1ccc(-n2c(SCC(=O)NC3CCCCC3)nc3c([nH]c4ccccc43)c2=O)cc1	1.9%	/	13.1%[59 µM]	/	14.7%[57 µM]	1.9%
Nc1cc2nc3ccccc3oc-2cc1=O	?	-14.9%	/	22.4µM*	-24.5%	44.7µM*
Cc1nc(S(=O)(=O)Nc2ccccc2C(=O)NCC2CC2)cn1C	0.0%	-0.7%	-4.5%	8.0%	31.7%	-12.9%
Cc1cc(C)n(CCC(=O)Nc2ccc(Cl)cc2)n1	?	/	8.1%[59 µM]	/	-17.0%	-38.4%
COC(=O)C/C=C\[C@@H](C)[C@@H](/C=N\O[C@@H](C)c1cc(-c2c(C)cc(C)cc2C)no1)NS(=O)(=O)c1ccc(C)cc1	/	/	/	8.1%	/	/
O=C(Nc1nncs1)c1cc(-c2ccncc2)nc2ccc(Cl)cc12	-2.2%	?	50.1µM*	1.8%	32.7%	-4.8%
COc1ccc(OC)c(Nc2nc(-c3sc(NC(=O)CC(C)C)nc3C)cs2)c1	44.7µM*	-0.2%	8.91µM*	4.5%	?	?
CC(C)(C)c1cc(C(=O)O)n[nH]1	50.1µM*	-5.4%	12.6µM*	-22.9%	-5.2%	?
O=C1CC(Sc2nnc(-c3ccccc3O)o2)C(=O)N1c1ccccc1 (stereo not given)	?	?	7.94µM*	56.2µM*	4.9%	?
Cc1nc(N2CCOCC2)c2c(C(=O)N3CCN(c4cc(Cl)ccc4C)CC3)c(C)oc2n1	-23.3%	/	-37.9%[59 µM]	/	15.1%	-11.5%[57.1 µM]
CCCCCc1c2c(cc(O)c1C(=O)O)OC(=O)c1cc(C(=O)CCCC)c(OC)cc1O2	?	21.2µM*	/	-24.8%	4.5%	/
CC(=O)c1cccc(NC(=O)c2sc3nc4n(c(=O)c3c2C)CCCC4)c1	?	23.8µM*	-9.1%	22.1%	16.3%	-38.0%
Cc1ccc(NC(=O)Cc2nc(CCl)cs2)cc1	?	-10.0%	8.91µM*	-12.4%	19.4%	-34.1%
CCOC(=O)c1ccc2c(c1)N(CC(=O)Nc1ccc(C)cc1C)C(=O)c1ccccc1S2	-8.6%	/	-2.2%[59 µM]	/	22.5%[57 µM]	-10.6%
COC(=O)c1ccc(N=NNc2ccccc2)cc1	-24.7%	-8.8%	8.91µM*	?	5.9%	?
COCC1CCCCN1Cc1cn[nH]c1-c1ccc2cc(OC)ccc2c1 (stereo not given)	-14.4%	-1.4%	-4.6%	13.7%	32.2%	-15.1%
CC1CCCCN1CC(=O)c1c(N)n(Cc2ccccc2)c(=O)n(C)c1=O (stereo not given)	-18.2%	-8.1%	9.4%	14.1%	10.6%	/
CCOc1ccc(N2C(=O)C(=O)/C(=C(/O)c3ccccc3)C2c2ccccc2[N+](=O)[O-])cc1 (stereo not given)	-26.8%	-18.9%	44.7µM*	?	7.0%	-8.4%
SMILES	JMJD2A Tudor	PLK1 PBD block	G9a inh	Sfp PPTase inh	HP1b chromo inh	BAZ2B block
Cc1ccc(C23CCC(=O)N2C(C(=O)O)CS3)c(C)c1 (stereo not given)	-16.6%	-7.4%	-10.2%	-13.5%	8.5%	-17.9%
COC(=O)C1=C(C)N(C)C(=O)/C1=C\c1cccs1	?	-6.8%	?	8.9%	?	?
Nc1nnc(CC(=O)N/N=C/c2cc([N+](=O)[O-])cc(Br)c2O)s1	79.4µM*	?	22.4µM*	-15.8%	-14.3%	50.1µM*
O=[N+]([O-])c1ccc(CN2CCN(Cc3c[nH]c4ccccc34)CC2)cc1	7.94µM*	5.7%	8.91µM*	?	?	22.4µM*
CC12CC3CC(C)(C1)CC(C(=O)NCc1ccco1)(C3)C2	-21.8%[57.1 µM]	26.7µM*	-6.4%	10.4%	-6.3%	-13.0%
COc1ccccc1CN(Cc1cc2cc(C)cc(C)c2[nH]c1=O)Cc1nnnn1CC1CCCO1 (stereo not given)	-20.2%	-2.1%	6.2%[12.7 µM]	-2.6%	20.9%	-1.9%
COc1ccc(C2C3=C(N=CN(CCN4CCOCC4)C3N)Oc3ccccc32)cc1OC (stereo not given)	-17.7%	/	/	/	/	/
O=C(COc1ccc(Cl)cc1Cl)OCC(=O)N1CCCc2ccccc21	39.8%	-0.1%	27.4%	4.1%	86.6%	22.9%
COC(=O)C1=C(C(=O)OC)[C@@H]2N(Cc3ccccc3)c3ccccc3[C@@]23C[C@@H](C(=O)OC)N(C(=O)c2ccco2)C3=N1	/	/	/	9.0%	/	/
COc1ccc(/C=C/C(=O)c2cc(O)ccc2O)cc1	/	/	?	-40.0%	/	/
Cc1oc(S(=O)(=O)N2CCOCC2)cc1C(=O)Nc1ccc(Cl)cc1	-7.4%	-3.0%	6.9%	25.9%	31.2%	-1.7%
CN(C)CCN(C(=O)c1ccc2ccccc2c1)c1nc2cc3c(cc2s1)OCO3	/	-18.8%	/	/	/	/
O=c1ccsn1Cc1ccccc1	39.8µM*	2.99µM*	?	0.631µM*	?	56.2µM*
CCOC(=O)[C@]12CCCC=C1N(Cc1ccc(Cl)cc1Cl)C(=O)[C@H](CC(=O)N1CCOCC1)C2	/	-3.5%	/	/	/	/
CCCC(=O)Nc1ccc(N2CCOCC2)cc1	-12.2%[11.4 µM]	-16.7%	-31.5%[12.7 µM]	-12.4%	26.3%	8.1%
CC1OC(Oc2c(-c3cc(O)c(O)c(O)c3)oc3cc(O)cc(O)c3c2=O)C(O)C(O)C1O (stereo not given)	?	?	39.8µM*	7.94µM*	-22.5%	-23.6%
Cc1cccc(C)c1NC(=S)/C(=C(\[O-])c1cccs1)[n+]1ccccc1	-30.7%	-14.3%	7.94µM*	?	37.0%	0.4%
C=C(C)C(=O)Nc1cccc(C2=NOC3(C2)C[C@H](C(N)=O)N(C(=O)CC#N)C3)c1 (stereo not given in full)	25.1µM*	-7.6%	?	-1.2%	?	39.8µM*
CN(C)S(=O)(=O)c1cccc(C(=O)NCc2cccs2)c1	-17.2%	-8.7%	-8.7%[12.7 µM]	10.0%	17.2%	-5.0%
CN1CCc2nc3sc(C(=O)NCc4ccccc4)c(N)c3cc2C1	-12.7%	-18.7%	11.2µM*	-27.0%	23.8%	?
COC(=O)C1=C(C)N(Cc2ccccc2)C(=NCC(C)C)N[C@H]1c1cccc(C(F)(F)F)c1	35.5µM*	-3.8%	/	/	13.2%	/
